KinaseGlo FLuc – blocks Kinase-Glo luciferase, a counter-screen artifact; AID 1379; hit rate 0.28% among 200,000; Kinase-Glo luciferase, ATP luminescence, 8 min; Potency, µM (titrated, usually from 38.3 µM), hits mostly inhibitors; also: nearly all actives have a fitted effect of over 60% in size
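Substrate mix (final 50 mM imidazole pH 7.2, 50 mM KCl, 7 mM MgCl2, 10 uM ATP, 0.01% Tween 20, 0.05% BSA) plus pin-tool compound, then Kinase-Glo detection mix; 8 min ambient, luminescence read.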
Gal4-VP16 FLuc – counter-screen for ROR gamma inhibitors: Gal4-VP16 reporter; hit rate 3.5% among 310,000; Drosophila S2 Gal4-VP16 UAS-luciferase, luminescence, 20 h; Potency, µM (highest dose often 53.6 µM), usual class: inhibitors;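 also: Gal4-VP16 expression switched on by copper sulfate through the metallothionein promoter; nearly all actives have a fitted effect of over 50% in size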
RORgamma inh – blocks mouse ROR gamma transcriptional activity. P51450. Drosophila S2 Gal4-RORgamma UAS-luciferase reporter, 20 h. Potency, µM (titrated, usually from 53.6 µM), most hits filed as inhibitors. hit rate 5.4% among 310,000; also: nearly all actives have a fitted effect of over 60% in size
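Drosophila Schneider cells stably carrying a metallothionein-driven Gal4 DBD–ROR gamma fusion and a UAS-Photinus luciferase reporter were exposed to compound for 1 hr, then induced with copper sulfate (700 uM final) for 20 hr at ambient temperature before luminescence reading.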
Of the large screens only hits and unclear results are named; the others gave an inactive call. Rows were chosen to be rich in hits. Some 6.2% of all compounds tested hit in one or more screens of this group. Calls follow the shape of the dose curve; as a rule, active = well fitted curve in the direction sought with a large enough effect; inconclusive = small, poorly fitted or top-dose-only effect, or another doubt; inactive = no such curve, though single readings can be large; an effect the other way counts as inactive or inconclusive.

Cc1cc(C)n(CCC(=O)N2c3ccccc3CC2C)n1 (stereo unspecified)	none (no result: KinaseGlo FLuc)
CCOC(=O)C1=C(C)N(C)C(=O)NC1c1cccc2ccccc12 (stereo unspecified)	none (no result: KinaseGlo FLuc)
O=C1CCCC(O)=C1N=Nc1c(Cl)cc(Cl)cc1Cl	Gal4-VP16 FLuc inconclusive, RORgamma inh 11µM
COc1ccc(CCn2c(C)ccc2C)cc1OC	RORgamma inh inconclusive
Cc1nn(Cc2ccccc2)c(Cl)c1C(=O)OC(C)C#N (stereo unspecified)	none
S=C1N(c2ccccc2)CN(C2CCCCC2)CN1c1ccccc1	Gal4-VP16 FLuc 20µM, RORgamma inh 11µM (no result: KinaseGlo FLuc)
Cc1ccn2c(NC3CCCC3)c(-c3ccsc3)nc2c1	RORgamma inh 11µM
N#Cc1ccccc1-c1ccc2ncnc(NCc3cccs3)c2c1	RORgamma inh inconclusive (no result: KinaseGlo FLuc)
CCc1c(C)nc(SCC(=O)N2CCCCC2CC)[nH]c1=O (stereo unspecified)	none (no result: KinaseGlo FLuc)
S=C(NCCCNC(=S)Nc1ccccc1)Nc1ccccc1	RORgamma inh inconclusive
Cn1c(=S)n(CCC(=O)O)c2ccccc21	none
Fc1ccc(NC(=S)Nc2ccccc2Cl)cc1	RORgamma inh inconclusive
C/C(=N\NC(=O)c1nonc1N)c1cccs1	RORgamma inh 0.316µM
O=C(c1oc(=O)c2ccccc2c1-c1ccccc1)N1CCN(C2CCCCC2)CC1	none
COc1ccc(OC)c(-c2c3c([nH]c(=S)c2C#N)CCCC3)c1	Gal4-VP16 FLuc inconclusive, RORgamma inh 16µM
S=C1NC[C@H](CC2CCCCC2)N1CC1CCCCC1	Gal4-VP16 FLuc 5µM, RORgamma inh 0.89µM (no result: KinaseGlo FLuc)
COc1ccc(C/C(C)=N/NC(=S)Nc2ccc(C(C)C)cc2)cc1	Gal4-VP16 FLuc inconclusive, RORgamma inh 4.5µM
CN(C)S(=O)(=O)c1cccc(NC(=S)N/N=C/c2cccc(O)c2)c1	Gal4-VP16 FLuc inconclusive, RORgamma inh 8.9µM
CCCCC(CC)COC(=O)CC(C(=O)OCC(CC)CCCC)S(=O)(=O)O (stereo unspecified)	none (no result: KinaseGlo FLuc)
N#Cc1ccc(CN2CCCC3(CCNCC3)C2)cc1	none
CNc1nc(N)nc(OC(C(F)(F)F)C(F)(F)F)n1	none
C/C(CC(=O)Nc1cccc(C(F)(F)F)c1)=N\NC(=O)Cc1ccccc1	RORgamma inh inconclusive
COc1ccc(-c2nc3cnc(Oc4ccccc4)nc3n(C3CC3)c2=O)cc1	none
CCOC(=O)c1ccc(CSc2nnc(-c3ccncc3)n2N)cc1	none
O=C(c1ccc(Cn2c(=S)[nH]c3ccc(Br)cc3c2=O)cc1)N1CCN(C2CCCCC2)CC1	Gal4-VP16 FLuc inconclusive, RORgamma inh 11µM
Oc1ccccc1C=NCc1ccccc1	none (no result: KinaseGlo FLuc)
O=c1[nH]c(/C(Cl)=C/c2cccc(C(F)(F)F)c2)nc2cc(Cl)ccc12	none
CC(=O)Nc1nc(Cn2nnc(-c3ccc4c(c3)OCO4)n2)nc(N(C)C)n1	none
Cc1[nH]n(-c2ccccc2)c(=O)c1-c1cccc(Cl)c1	none
COc1ccc(NC(=O)CC2C(=O)N(c3ccc(F)cc3)C(=S)N2NC(=O)c2ccc(Cl)cc2)cc1 (stereo unspecified)	Gal4-VP16 FLuc 20µM, RORgamma inh 11.2µM
COc1ccc(NS(=O)(=O)c2csc(C(=O)Nc3ccccc3)c2)cc1	Gal4-VP16 FLuc 20µM, RORgamma inh 13µM
O=S(=O)(Cc1cc(NCc2ccccc2)nc(-c2ccccn2)n1)c1ccccc1	Gal4-VP16 FLuc inconclusive, RORgamma inh 4.5µM
C=C(NCc1ccccc1)c1ccccc1O	none (no result: KinaseGlo FLuc)
COc1ccccc1NC(=S)NCCc1ccc(Cl)cc1	Gal4-VP16 FLuc 7.1µM, RORgamma inh 1.8µM
COc1ccc(S(=O)(=O)N/N=C(/C)c2ccc(Cl)cc2)cc1	none

Bioassay records (PubChem BioAssay)
